Screens: PubChem, National Center for Advancing Translational Sciences (NCATS)
IkB sig inh: suppresses IkB signaling in ABC-DLBCL reporter cells. Potency, µM (top dose mostly 57.1 µM), without a hit: at the highest dose IkBa stabilization activation. ABC-DLBCL IkBa-CBG/CBR dual luciferase ratio, 4 h; response scale: scaled: untreated 0%, proteasome inhibitor 100%. 110,000 tested, 0.04% active; active = well fitted curve in the direction sought with a large enough effect in the signal ratio, not every such curve was filed as active; inconclusive = small, poorly fitted or top-dose-only effect, or a change in a side signal; the % refers to the signal ratio;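 also: the direction sought is a rising ratio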
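Luminescence ratio of IκBα-fused green versus native red beetle luciferase in OCI-Ly3 cells, 4 h post-doxycycline with compound; red signal alone, scaled from basal (0%) to zero light (-100%), flagged nonspecific or cytotoxic effects.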
CRE-bla Fsk: modulators of forskolin-stimulated CRE signaling in CHO cells; 71,000 tested, 2.5% active; CHO CRE-bla reporter (cAMP response element driving beta-lactamase), forskolin EC10, beta-lactamase ratio; AID 662; Potency, µM (series often up to 38.2 µM), inactives show at the highest dose activity change, negative = inhibition, usual class: activators; active = well fitted activation curve with a large enough effect in the signal ratio, with a control signal flat, not every such curve was filed as active; inconclusive = small, poorly fitted or top-dose-only effect, or effect the other way, or a change in a side signal; the % refers to the signal ratio; also: % of control where 0% means no effect
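Titrated compounds plus EC10 NKH 477 on CHO CRE-bla cells, 3 h, 37 °C. CCF4, 2 h RT. Ratio 460/530 nm → AC50.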
TSHR ag: agonists of human thyroid stimulating hormone receptor. HEK293-CNG-TSHR cells (CNG channel as cAMP sensor), membrane potential dye, cAMP. P16473. AID 926. 73,000 tested, 0.48% active. Potency, µM (doses to about 57.1 µM), for the others: at the top dose activation, usual class: activators; active = well fitted activation curve with a large enough effect in the main read-out, with a control signal flat, not every such curve was filed as active; inconclusive = small, poorly fitted or top-dose-only effect, or a change in a side signal; inactive = no such curve, though single readings can be large or run the other way; % of control where 0% means no effect;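 also: the control signal comes from parental cells without the receptor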
Target sequence (P16473 whole entry, looked up): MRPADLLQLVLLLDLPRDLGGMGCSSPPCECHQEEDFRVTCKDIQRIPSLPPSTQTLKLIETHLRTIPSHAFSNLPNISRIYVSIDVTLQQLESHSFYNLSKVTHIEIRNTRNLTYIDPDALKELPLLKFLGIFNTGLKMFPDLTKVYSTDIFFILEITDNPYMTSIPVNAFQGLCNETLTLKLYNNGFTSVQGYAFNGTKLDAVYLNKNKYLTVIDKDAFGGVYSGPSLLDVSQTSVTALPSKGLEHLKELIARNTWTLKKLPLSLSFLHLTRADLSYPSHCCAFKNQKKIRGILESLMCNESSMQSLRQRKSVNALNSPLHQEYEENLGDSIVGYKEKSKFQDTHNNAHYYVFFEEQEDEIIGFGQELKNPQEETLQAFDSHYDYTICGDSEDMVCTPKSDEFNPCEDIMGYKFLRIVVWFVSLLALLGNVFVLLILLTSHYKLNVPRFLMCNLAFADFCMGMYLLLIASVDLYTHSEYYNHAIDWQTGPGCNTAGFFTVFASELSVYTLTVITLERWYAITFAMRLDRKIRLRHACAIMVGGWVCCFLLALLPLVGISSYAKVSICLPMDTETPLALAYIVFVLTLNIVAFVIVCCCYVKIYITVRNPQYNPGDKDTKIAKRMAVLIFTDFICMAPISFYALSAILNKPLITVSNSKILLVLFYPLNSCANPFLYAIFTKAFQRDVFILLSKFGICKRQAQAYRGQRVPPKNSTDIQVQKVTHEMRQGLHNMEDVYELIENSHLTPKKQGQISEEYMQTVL
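HEK 293 cells stably expressing TSHR and a cAMP-gated CNG channel; parental CNG-only cells as counterscreen. Cells preloaded 60 min with membrane potential dye plus 100 uM RO 20-1724, then compound 30 min; fluorescence read at 590 nm.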
ERK AVP block: vasopressin-driven ERK pathway inhibition. 72,000 tested, 0.99% active. AID 995. Potency, µM (titrated, usually from 57.5 µM), for inactives: at the top dose activity, negative = inhibition, hits mostly inhibitors. HEK293-V1b, vasopressin-stimulated pERK AlphaScreen; also: % is scaled to controls: 0 for no effect and ±100 for the full control effect; nearly all actives have a fitted effect of over 55% in size
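Phosphorylated ERK1/2 detected via AlphaScreen bead proximity in lysates of V1b-expressing HEK293 cells given 25 nM vasopressin for 5 min after 30 min compound exposure (37 °C). AC50 from Hill equation; basal DMSO 0%, vasopressin 100%.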
HEK293 cAMP cs: counter-screen for TSHR agonists: cAMP increase in parental HEK293; parental HEK293 CNG cAMP sensor, membrane potential fluorescence; Potency, µM (top dose mostly 57.1 µM), for inactives: top-dose activation, actives largely listed as activators; 73,000 tested, 2.5% active; AID 938; also: % of control where 0% means no effect; nearly all actives have a fitted effect of over 55% in size
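Parental HEK 293 cells stably expressing a cAMP-gated CNG channel were loaded with membrane potential dye containing 100 uM RO 20-1724 for 60 min. Compound added for 30 min; depolarization read as fluorescence intensity at 590 nm.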
* marks the source's active call; other numbers are inactive results; [ ] = another dose, or the depositor's remark. Only some compounds are listed: those with a hit (about 3.6% of all), similar ones and a draw of the others. Unless noted, calls follow the shape of the dose curve; as a rule, active = well fitted curve in the direction sought with a large enough effect; inconclusive = small, poorly fitted or top-dose-only effect, or another doubt; inactive = no such curve, though single readings can be large; an effect the other way counts as inactive or inconclusive. Potency is read from the fitted curve at half-maximal effect.

O=C(Nc1nc2c(ccc3ccccc32)s1)c1ccco1 was read as IkB sig inh inconclusive, CRE-bla Fsk inconclusive, TSHR ag 14.7%, ERK AVP block 12.6µM* and HEK293 cAMP cs 14.5%.
Screening CC(C)(C)C(=O)OCc1cc(=O)n2nc(C3CC3)sc2n1 returned IkB sig inh -3.2%.
Screening Cc1ccc(NC(=O)CSc2nnc(C)c(=O)[nH]2)cc1 returned IkB sig inh -1.2%.
COC(=O)[C@H](CCSC)NC(=O)NC1CCN(Cc2ccccc2)CC1 was read as IkB sig inh 2.4%, CRE-bla Fsk 0.9%, ERK AVP block 4.2% and HEK293 cAMP cs 5.0%.
For CC(C)n1c(SCC(=O)N2c3ccccc3Sc3ccccc32)nc2c1c(=O)n(C)c(=O)n2C the results were IkB sig inh -1.5%, CRE-bla Fsk 1µM*, TSHR ag inconclusive, ERK AVP block -28.3% and HEK293 cAMP cs inconclusive.
Screening COc1cc(C(=O)OCC(=O)c2cc(C)n(C)c2C)cc(NC(=O)c2ccco2)c1OC returned IkB sig inh -1.9%, CRE-bla Fsk 3.16µM*, TSHR ag inconclusive, ERK AVP block -22.1% and HEK293 cAMP cs inconclusive.
`CCOC(=O)Cc1nnc(NC(=O)C(CC)Sc2nnc3c4ccccc4n(C)c3n2)s1` (stereo unspecified) gave IkB sig inh 1.1%, CRE-bla Fsk 12.6µM*, TSHR ag 9.5%, ERK AVP block inconclusive and HEK293 cAMP cs -10.7%.
For CCOC(=O)c1c(-c2cccs2)csc1NC(=O)COC(=O)c1c(C)noc1C the results were IkB sig inh inconclusive, CRE-bla Fsk 2.51µM*, TSHR ag 3.4%[11.4 µM], ERK AVP block 7.4% and HEK293 cAMP cs 24.4%.
Screening CCCn1c(-c2ccc(F)cc2)nc2c(NCCCN(C)C)nc(C)nc21 returned CRE-bla Fsk 9.5%, TSHR ag inconclusive, ERK AVP block 0.0% and HEK293 cAMP cs 25.1µM*.
Screening O=C(N1CCN(c2ccccn2)CC1)N1c2ccccc2Sc2ccccc21 returned IkB sig inh -2.4%, CRE-bla Fsk 10µM*, ERK AVP block -16.6% and HEK293 cAMP cs 24.5%.
COc1ccc(OC)c2c(=S)c3ccccc3[nH]c12 was read as IkB sig inh inconclusive, CRE-bla Fsk 20µM*, TSHR ag -18.3%, ERK AVP block inconclusive and HEK293 cAMP cs -5.0%.
For Cc1ccc(Cn2c(C(=O)O)c(CNCCc3cccs3)c3ccc(C)cc32)cc1 the results were IkB sig inh 0.5%.
COc1ccc(CNc2ncncc2-c2cccnc2)c(OC)c1 was read as IkB sig inh 3.3%[11.4 µM], CRE-bla Fsk inconclusive, TSHR ag 10.1%, ERK AVP block 6.8% and HEK293 cAMP cs 5.2%.
CC1=C(C(=O)Nc2ccccc2)C(c2ccco2)C(C#N)=C(SCC(=O)OC(C)C)N1 (stereo unspecified) was read as IkB sig inh inconclusive, CRE-bla Fsk inconclusive, TSHR ag inconclusive, ERK AVP block -0.4% and HEK293 cAMP cs 20µM*.
For NC(=O)C1CCN(CC(=O)Nc2ccccn2)CC1 the results were IkB sig inh -1.0%, CRE-bla Fsk -4.9%, TSHR ag 4.5%, ERK AVP block -22.1% and HEK293 cAMP cs 3.7%.
For CCOC(=O)c1c(C)[nH]c2cc(Br)c(O)cc12 the results were IkB sig inh -2.5%, CRE-bla Fsk 10µM*, TSHR ag -5.0%, ERK AVP block -13.2% and HEK293 cAMP cs -6.1%.
For Cn1c(=N)c(S(=O)(=O)c2ccccc2)cc2c(=O)n3ccccc3nc21 the results were IkB sig inh -0.3%, CRE-bla Fsk 2µM*, TSHR ag -9.5%, ERK AVP block -21.3% and HEK293 cAMP cs -8.1%.
Screening CCc1ccc(N/C(SC)=C(/C#N)C(N)=O)cc1 returned IkB sig inh 0.6%, CRE-bla Fsk 0.7%, TSHR ag -1.3%, ERK AVP block -17.8% and HEK293 cAMP cs 24.0%.
`COc1ccc(C(=O)CSc2nc3nc(C)cc(C)c3c(=O)[nH]2)cc1OC` gave IkB sig inh -0.3%, CRE-bla Fsk 2.51µM*, TSHR ag -11.5%, ERK AVP block -2.6% and HEK293 cAMP cs 2.3%.
`c1ccc2ccccc2c1` gave IkB sig inh 0.3%, CRE-bla Fsk -12.1%, TSHR ag -13.1%, ERK AVP block 4.3% and HEK293 cAMP cs 18.1%.
For CN(c1ccc(OCc2nnc(-c3ccccc3)o2)cc1)S(=O)(=O)c1ccccc1 the results were IkB sig inh inconclusive, CRE-bla Fsk inconclusive, TSHR ag inconclusive, ERK AVP block 22.8% and HEK293 cAMP cs 15.8µM*.
CC(C)(C)NC(=O)C(c1ccccc1)N(C(=O)c1csnn1)C1CC1 (stereo unspecified) was read as IkB sig inh 0.6%, CRE-bla Fsk -4.5%, TSHR ag 3.4%, ERK AVP block 1.7% and HEK293 cAMP cs 1.5%.
`COCCn1c(=O)c(CCc2ccccc2)nc2cnc(Oc3ccccc3)nc21` gave IkB sig inh 2.9%[11.4 µM], CRE-bla Fsk inconclusive, TSHR ag inconclusive, ERK AVP block 7.7% and HEK293 cAMP cs 25.1µM*.
`CCOc1ccccc1C(=O)n1nc2nc(C)cc(C)c2c1N` gave IkB sig inh -0.7%, CRE-bla Fsk -10.8%, TSHR ag 1.4%, ERK AVP block 9.9% and HEK293 cAMP cs 3.9%.
Cc1ccc(-c2nnn(CC(=O)NCc3ccccc3)n2)c(-n2cnnn2)c1 was read as IkB sig inh 0.5%, CRE-bla Fsk -6.8%, TSHR ag 1.8%, ERK AVP block 9.5% and HEK293 cAMP cs 8.5%.
O=C(COC(=O)Cc1cn2ccsc2n1)NC12CC3CC(CC(C3)C1)C2 was read as IkB sig inh 0.1%, CRE-bla Fsk 10.7%, TSHR ag 5.6%, ERK AVP block inconclusive and HEK293 cAMP cs 8.8%.
Screening O=C(OCC1OC(OC(=O)c2cc(O)c(O)c(OC(=O)c3cc(O)c(O)c(O)c3)c2)[C@@H](OC(=O)c2cc(O)c(O)c(OC(=O)c3cc(O)c(O)c(O)c3)c2)C(OC(=O)c2cc(O)c(O)c(OC(=O)c3cc(O)c(O)c(O)c3)c2)C1OC(=O)c1cc(O)c(O)c(OC(=O)c2cc(O)c(O)c(O)c2)c1)c1cc(O)c(O)c(OC(=O)c2cc(O)c(O)c(O)c2)c1 (stereo partly specified) returned ERK AVP block 12.6µM*.
Screening COc1ccc(-c2csc3c2[N+]2=CCC=C2C3=O)cc1 returned IkB sig inh inconclusive, CRE-bla Fsk 3.16µM*, TSHR ag 1.9%[11.4 µM], ERK AVP block -4.2%[11.5 µM] and HEK293 cAMP cs 20.6%[11.4 µM].
Screening Cc1ccc(NC(=O)CSc2nc3nc(C)cc(C)c3c(=O)[nH]2)cc1 returned IkB sig inh 8.0%, CRE-bla Fsk 3.16µM*, ERK AVP block -7.0% and HEK293 cAMP cs 30.0%.
`CC(=O)CSc1ncnc2nc[nH]c12` gave IkB sig inh 0.3%, CRE-bla Fsk -8.0%, ERK AVP block -14.5% and HEK293 cAMP cs -2.0%.
